The text below walks through data of PubChem BioAssay.

Active and inactive are the calls of the source. The rule behind the calls is not given here.

For this test, the target named is Pantothenate synthetase (Mycobacterium tuberculosis (strain ATCC 25618 / H37Rv)) (UniProt P9WIL5). Nature of the test: Recombinant Mtb pantothenate synthetase (PanC) inhibitors, coupled enzyme, confirmatory (AID 375).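 Note: 0% = full reaction with vehicle and 100% = no enzyme background.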 The note with it: coupled enzyme assay; at 10 µM, stronger effect = higher value.
Sequence of Pantothenate synthetase (Mycobacterium tuberculosis (strain ATCC 25618 / H37Rv)) (P9WIL5 whole entry, looked up): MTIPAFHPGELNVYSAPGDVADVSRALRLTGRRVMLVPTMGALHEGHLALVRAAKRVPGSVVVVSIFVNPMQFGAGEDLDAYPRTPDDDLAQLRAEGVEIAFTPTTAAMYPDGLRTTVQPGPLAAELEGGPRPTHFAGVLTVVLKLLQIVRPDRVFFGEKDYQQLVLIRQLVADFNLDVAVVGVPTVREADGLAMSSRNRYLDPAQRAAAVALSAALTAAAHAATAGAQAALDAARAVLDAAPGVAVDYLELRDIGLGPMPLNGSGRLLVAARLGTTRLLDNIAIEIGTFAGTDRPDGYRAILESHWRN
For the molecule `CC(C)Oc1cccc(-c2cc(C(=O)N3CCN(S(C)(=O)=O)CC3)c3ccccc3n2)c1`, the inhibition – broadly, the drop in the measured response relative to a control, in per cent – was 5% (inactive).

Turning to `CC1(C)CN=C(N2CCN(c3ncnc4sc5c(c34)CCCC5)CC2)S1`, the inhibition was 0% (inactive).

As to `CC1(C)CC(=O)C=C(NC2CCS(=O)(=O)C2)C1` (stereo not given), the inhibition is 0% (inactive).

Turning to `CCc1nnc(NC(=O)c2ccc(S(=O)(=O)NC3CCCCC3)cc2)s1`, the inhibition was 0% (inactive).

With `Cc1nn(Cc2ccccc2)c(C)c1NC(=O)c1cc(-c2ccco2)on1`, the inhibition was 3% (inactive).

As to `CCOC(=O)CSC1=Nc2ccccc2C2=NC(CC(=O)NCc3cccs3)C(=O)N12` (stereo not given), the inhibition is 4% (inactive).

In the case of `CCN(CC)CCn1c(OC)cc(=O)[nH]c1=O`, the inhibition is 0% (inactive).

As to `Cc1noc(C)c1C(=O)Nc1ccc(Cl)cc1C(F)(F)F`, the inhibition was 4% (inactive).

In the case of `Cc1cc(C(=O)CSc2nc3ccccc3[nH]2)c(C)n1C`, the inhibition was 12% (inactive).

As to `C=COC(=O)CSc1snc(SCC(=O)OC)c1C#N`, the inhibition was 0% (inactive).

Turning to `CCSC1=NCN(CCCC(=O)O)CN1`, the inhibition is 0% (inactive).

For `COc1ccccc1NC(=O)N(Cc1ccccc1)c1ccccn1`, the inhibition was 6% (inactive).

Turning to `CCCc1cc(C(=O)Nc2ccccc2SC)no1`, the inhibition was 0% (inactive).

For `CC(NS(=O)(=O)c1ccc(F)cc1)C(c1cccs1)N1CCN(C)CC1` (stereo not given), the inhibition was 0% (inactive).

Take `COc1ccc(CC(NC(C)=O)C(=O)N2CCN(C(=O)N(C(C)C)C(C)C)CC2)cc1` (stereo not given): the inhibition is 0% (inactive).

Take `CCc1nn2c(=O)cc(CSc3nc4sc5c(c4c(=O)n3C)CCCC5)nc2s1`: the inhibition is 0% (inactive).

Regarding `CCCc1n[nH]c2c1/C(=N/O)CC(c1ccccc1)C2` (stereo not given), the inhibition is 8% (inactive).

On to `COc1cccc(-n2nnc3c(=O)n(Cc4cccc(F)c4)cnc32)c1`, for which the inhibition is 4% (inactive).

Regarding `O=C(OCC(=O)N1CCCCCC1)c1cccs1`, the inhibition was 0% (inactive).

For the molecule `CSc1nc(N2CCOCC2)c2ccccc2n1`, the inhibition is 0% (inactive).

As for `CC1(C)Cc2c(sc3c2c(=N)n(Cc2ccco2)c(=O)n3Cc2ccccc2)CO1`, the inhibition was 0% (inactive).

Turning to `COc1ccccc1-n1cnc(N)c1C(C)=O`, the inhibition is 0% (inactive).

Consider `CC(NCCc1ccc(O)cc1)C(O)c1ccc(O)cc1` (stereo not given), for which the inhibition was 0% (inactive).

For `CN(C)c1nc(Nc2ccc(Cl)cc2)nc(OCC#N)n1`, the inhibition is 6% (inactive).

On to `Cc1ccc(-c2ccc(=O)n(CCC(=O)NCCN3CCCCC3C)n2)cc1` (stereo not given), for which the inhibition was 0% (inactive).

For `COc1ccccc1OCCOc1ccccc1/C=N/n1cnnc1`, the inhibition is 6% (inactive).

`C=CCn1c(SCC(=O)c2cc(C)n(C(C)COC)c2C)nc2sc(C)c(C)c2c1=O` (stereo not given): the inhibition was 4% (inactive).

`O=C(Nc1cccc(F)c1)c1ccc2c(c1)OCO2`: the inhibition was 2% (inactive).

In the case of `COCCCN(Cc1ccccn1)S(=O)(=O)Cc1ccccc1`, the inhibition was 0% (inactive).

Turning to `Cc1ccc(-c2nc3cnccn3c2Nc2ccc3c(c2)OCO3)o1`, the inhibition was 2% (inactive).

As to `COC(=O)c1sccc1NC(=O)c1ccncc1`, the inhibition is 6% (inactive).

For `Cc1cccc(NC(=O)CCCCCN2C(=O)c3ccccc3C2=O)n1`, the inhibition was 0% (inactive).

As to `CCOC(=O)C(NC(=O)C1CCCN1C(=O)OCc1ccccc1)C(=O)OCC` (stereo not given), the inhibition is 4% (inactive).

As to `Cc1nc2ccc(C(=O)c3ccccc3)cc2[nH]1`, the inhibition is 0% (inactive).

In the case of `Cc1noc(C)c1CSc1nnc2scc(-c3ccc(Cl)cc3)n12`, the inhibition is 0% (inactive).

As for `COc1ccc(N2CC(C(=O)Nc3ccc(F)cc3F)CC2=O)cc1` (stereo not given), the inhibition was 1% (inactive).

For `COc1ccc(-c2nnc(SCc3nnc(-c4ccc(Cl)cc4)o3)n2-c2ccccc2)cc1`, the inhibition was 0% (inactive).

Take `O=C(CN1CCN(c2nc(-c3ccccc3)cs2)CC1)Nc1ccc2c(c1)OCO2`: the inhibition was 4% (inactive).

For the molecule `CCOC(=O)N1CCN(C(=O)CSc2nnc(Cc3ccccc3)o2)CC1`, the inhibition is 0% (inactive).

For `CC1CCc2cc(F)cc3c(O)c(C(=O)Nc4cnccn4)c(=O)n1c23` (stereo not given), the inhibition was 0% (inactive).
